Screening data (PubChem BioAssay)
Only some compounds are listed: those with a hit (about 27% of all), similar ones and a draw of the others.
Cav32 inh: Cav3.2 calcium influx blockers – cell-based, Fluo-4 calcium fluorescence, FDSS, MLSMR library, primary screen; B-score at 10 µM; Cav3.2-expressing cells; hits give low values; 100,000 compounds, 4% hits; Voltage-dependent T-type calcium channel subunit alpha-1H (Homo sapiens), O95180;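 active means single-dose well whose peak fluorescence ratio is a statistical outlier from its plate by either plate-standardised score or position-corrected B-score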
CYP2C9 activ: human CYP2C9 activators, primary screen, biochemical, luminescence; activation factor at 5 µM; Cytochrome P450 2C9 (Homo sapiens), P11712; 96,000 compounds, 1.4% hits; recombinant CYP2C9, luciferin-H conversion; hits give high values; factor 1 = untreated enzyme, 0 = blocked;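 active means activation factor of 2 or more for CYP2C9 at a 5 µM dose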;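 further: 0 = sulfaphenazole-blocked wells and 1 = vehicle-only wells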
Target sequence (P11712 whole entry, looked up): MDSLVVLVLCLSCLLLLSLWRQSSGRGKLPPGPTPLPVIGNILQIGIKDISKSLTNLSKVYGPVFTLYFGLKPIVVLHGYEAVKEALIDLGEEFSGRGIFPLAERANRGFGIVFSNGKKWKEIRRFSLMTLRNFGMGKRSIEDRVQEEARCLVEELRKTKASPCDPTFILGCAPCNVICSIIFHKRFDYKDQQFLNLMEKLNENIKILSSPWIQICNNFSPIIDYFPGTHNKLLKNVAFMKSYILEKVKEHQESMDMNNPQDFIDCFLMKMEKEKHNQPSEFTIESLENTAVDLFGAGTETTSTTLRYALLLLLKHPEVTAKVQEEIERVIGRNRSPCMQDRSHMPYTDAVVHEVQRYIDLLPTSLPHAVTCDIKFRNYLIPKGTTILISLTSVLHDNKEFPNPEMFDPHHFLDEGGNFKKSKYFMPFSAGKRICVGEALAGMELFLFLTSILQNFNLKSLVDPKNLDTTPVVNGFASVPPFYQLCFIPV
CYP2C9 inh: blockers of cytochrome P450 2C9 activity – biochemical, luminescence, ADME assay, primary screen; P11712; CYP2C9 Supersomes, luciferin-H conversion; inhibition, % at 5 µM; 96,000 compounds, 20% hits; AID 777, 2007;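 active means blocking of liver enzyme CYP2C9 beyond about 50% at 5 µM, limit read from the data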
CYP2C19 inh: blockers of cytochrome P450 2C19 activity – biochemical, luminescence, ADME assay, primary screen | CYP2C19 Supersomes, luciferin-H EGE luminescence, 30 min | inhibition, % at 5 µM | 96,000 compounds, 21% hits | AID 778, 2007;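 active means CYP2C19 inhibition above a set limit at 5 µM in the primary screen, cut at about 50% in these data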;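 further: plate controls were negative control wells for no effect and 2.5 mM tranylcypromine positive control for full effect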
CYP2C19 act: human CYP2C19 activators, primary screen, biochemical, luminescence | 96,000 tested, under 10 active | AID 1025, 2008 | Cytochrome P450 2C19 (Homo sapiens), P33261 | activation factor at 5 µM | recombinant CYP2C19, luciferin-H EGE luminescence; hits give high values; 0 = fully inhibited enzyme, 1 = untreated enzyme;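 active means activation factor of at least 2 at 5 µM in the primary screen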;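 further: 0 = wells with 2.5 mM tranylcypromine and 1 = vehicle-only wells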
Numbers without * were called inactive; / = not tested or not shown.

SMILES | Cav32 inh | CYP2C9 activ | CYP2C9 inh | CYP2C19 inh | CYP2C19 act
CCN(CC)C(=O)CSCc1cnn(-c2ccccc2)c1-n1cccc1 | -1.3 | 0.6 | 39 | 50 | 0.5
Cc1cc(NC(=O)CSc2nnc(COc3ccccc3)n2Cc2ccco2)no1 | 0.92 | 0.6 | 38 | -2 | 1
CCOc1ccc(-c2nc(N)ncc2Oc2cccc(OC)c2)c(O)c1 | 0.7 | 1 | -4 | 1 | 1
COc1cc(/C=C(/C#N)c2ccccc2)ccc1Oc1ccc([N+](=O)[O-])cn1 | -2.4 | 0.4 | 59* | 32 | 0.7
CCn1c(=O)cc(SCC(=O)N2CCC(C)CC2)c2ccccc21 | 0.71 | 2.7* | -170 | 38 | 0.6
CCCS(=O)(=O)C(=C(Nc1ccccc1)Nc1ccccc1)S(=O)(=O)CCC | -0.9 | 1.3 | -29 | -22 | 1.2
O=C(Nc1ccc(F)cc1)c1sc2cc(C(F)(F)F)cnc2c1-c1cccs1 | -0.75 | 0.7 | 25 | 8 | 0.9
COC(=O)CN1C(=O)COc2ccc(Cl)cc21 | -0.25 | / | / | / | /
CC(C)C(=O)Nc1ccc(C(=O)c2ccccc2)cc1 | 0.96 | / | / | / | /
Cc1cc(C)c(C#N)c(SCC(=O)N2CCN(Cc3ccccc3)CC2)n1 | -1 | 0.7 | 30 | 52* | 0.5
COc1ccc(C(=O)NCCc2nnc(SCC(=O)Nc3ccc(Br)cc3)n2C)cc1 | 0.21 | 0.3 | 65* | 21 | 0.8
Fc1cccc(F)c1CSc1nc2ccccc2[nH]1 | -0.0034 | 0.5 | 49 | 54* | 0.5
CCCCN(CCCC)CP(=O)(c1ccccc1)c1ccccc1 | -5.8* | 0.8 | 20 | 23 | 0.8
CCCCOc1ccc(S(=O)(=O)NCc2csc(C)n2)cc1 | -2.5 | 0.7 | 30 | 41 | 0.6
Cc1cc(C)c(S(=O)(=O)N2CCN(CCO)CC2)c(C)c1 | 0.0066 | 2.3* | -129 | 43 | 0.6
CCOC(=O)N1CCN(c2c(N3CCN(c4cccc(C(F)(F)F)c4)CC3)c(=O)c2=O)CC1 | 0.89 | 1 | -2 | 0 | 1
OC1(c2cccc(F)c2)CCN(Cc2ccncc2)CC1 | 1.1 | 1 | 2 | 65* | 0.3
O=C(COC(=O)c1ccc(NS(=O)(=O)c2ccc3c(c2)OCCO3)cc1)NC1CC1 | 0.14 | 0.4 | 62* | 15 | 0.9
C=CCNC(=O)C1CC(=O)N(c2ccc(OCC(=O)NCc3ccccc3)cc2)C1 (stereo not drawn) | 1.3 | 0.8 | 19 | -3 | 1
COc1ccc(C(CC(=O)O)NC(=O)c2ccccc2[N+](=O)[O-])cc1 (stereo not drawn) | 1.2 | / | / | / | /
O=C(Cc1cccs1)N1CCC(c2nc3c(nnn3Cc3ccccc3Cl)c(=O)[nH]2)CC1 | -0.92 | 0 | 100* | 79* | 0.2
CCOC(=O)N1CCN(C(=O)COc2ccc(S(=O)(=O)NCC(C)C)cc2C)CC1 | 0.15 | 0.4 | 62* | 18 | 0.8
O=C1C(=O)N(CCOCCO)C(c2ccccn2)/C1=C(\O)c1ccccc1 (stereo not drawn) | -1.1 | 1.1 | -6 | -14 | 1.1
O=C(CCNC(=O)c1ccc(Br)o1)NCc1ccc(Cl)cc1 | 0.95 | 1 | -1 | 6 | 0.9
Cn1c(NC(=O)c2cc(Br)ccc2Cl)cc(=O)n(C)c1=O | / | 0.7 | 29 | 59* | 0.4
SMILES | Cav32 inh | CYP2C9 activ | CYP2C9 inh | CYP2C19 inh | CYP2C19 act
C=CC(=C)CC(NC)c1ccccc1 (stereo not drawn) | -0.26 | 1.1 | -10 | -1 | 1
CCOC(=O)CSC1=C(C#N)C(c2ccc(OC)cc2)C2=C(CC(C)(C)CC2=O)N1 (stereo not drawn) | -0.37 | 0.4 | 63* | 72* | 0.3
CC(C)C[C@H](NC(=O)c1[nH]cnc1C(=O)N[C@@H](C)C(=O)OC(C)(C)C)C(=O)OCc1ccccc1 | -0.25 | / | / | / | /
CC(C(=O)N1CCOCC1)N1C(=O)c2ccccc2C1=O (stereo not drawn) | / | 1.1 | -9 | -22 | 1.2
Cc1ccc(C)c(NC(=O)c2sc(Cl)nc2-c2ccccc2)c1 | -1.1 | 0.6 | 39 | 45 | 0.6
COc1ccc(CNC(=O)Cn2c(=O)oc3ccccc32)cc1OC | 0.053 | 1.1 | -9 | 19 | 0.8
S=C1NC(c2ccccc2)N2C(=S)NC(c3ccccc3)N12 (stereo not drawn) | -1.3 | 0.2 | 78* | 94* | 0.1
COc1cc2c(cc1O)CCN(C(=O)c1ccco1)C2C (stereo not drawn) | 0.91 | 0.5 | 47 | 65* | 0.3
CC1(c2ccc(OC(F)F)cc2)NC(=O)N(CC(=O)Nc2ccc3c(c2)OCO3)C1=O (stereo not drawn) | 1.6 | 0.8 | 16 | -4 | 1
CC(C)(C)NC(=O)[C@@H]1C[C@@H]2CCCC[C@@H]2CN1C[C@@H](O)[C@H](Cc1ccccc1)NC(=O)[C@H](CC(N)=O)NC(=O)c1ccc2ccccc2n1 | -5.6* | / | / | / | /
COc1cccc(/C=N/NC(=O)c2ccccc2N(Cc2ccccc2)S(=O)(=O)c2ccccc2)c1OC | / | 0.2 | 80* | 42 | 0.6
COc1ccc(OC)c(Nc2nc(-c3sc(C)nc3C)cs2)c1 | -0.67 | 0.2 | 80* | 85* | 0.1
COc1ccccc1OCCSc1nnnn1C1CCCCC1 | -0.15 | / | / | / | /
CCOC(=O)c1cnc(Nc2nc3ccccc3o2)nc1CN1CCN(C)CC1 | / | 1 | -5 | 4 | 1
Cc1cc(N2CCC(C)CC2)n2ncc(-c3ccccc3)c2n1 | -0.16 | 0.3 | 70* | 37 | 0.6
Fc1ccccc1/C=C1\CCCC2=C1Nc1nnnn1C2c1ccccc1F (stereo not drawn) | 0.7 | 1.1 | -6 | 9 | 0.9
CCC(CC)C(=O)Nc1ccc(C)c(O)c1 | / | 0.9 | 6 | 2 | 1
CCc1sc(N2C(=O)C3C4CCC(C4=C(C)C)C3C2=O)nc1-c1ccccc1 (stereo not drawn) | -1.3 | 1.3 | -33 | 15 | 0.9
COC(=O)c1cn(-c2ccccc2)c(C)c1C(=O)OC | 0.049 | / | / | / | /
CC1CCN(c2nc(-c3ccncc3)nc3ccccc23)CC1 | -1.9 | 0.2 | 76* | 93* | 0.1
Cc1ccc(S(=O)(=O)N2CCN(C3CC(=O)N(Cc4ccccc4)C3=O)CC2)cc1C (stereo not drawn) | -1.4 | 1.6 | -58 | 60* | 0.4
CCCSc1nc(SCC(=O)NCc2ccccc2)c2c3c(sc2n1)COC(C)(CC)C3 (stereo not drawn) | -2.7 | 0.8 | 15 | 5 | 0.9
COc1ccc(-c2onc(C)c2-c2ccc(C(=O)OC(C)C)o2)c(O)c1 | -5.2* | 0 | 98* | 98* | 0
CC(=O)CSc1nc2ccc(Nc3nc(N4CCOCC4)nc(N4CCOCC4)n3)cc2s1 | -0.39 | 0.5 | 55* | 75* | 0.3
CCOc1ccc(OCC)c(S(=O)(=O)N2CCC(C)CC2)c1 | -1.7 | 0.7 | 34 | 60* | 0.4
COc1ccc(S(=O)(=O)Nc2cc(C)c(O)c(S(=O)(=O)c3ccccc3)c2)cc1 | -5.1* | 0.2 | 79* | 53* | 0.5
